The record followed here is PubChem BioAssay (NCI).

Holding throughout (assay): NCI-60 one-dose screen, 48 h (100 = growth as untreated, 0 = no growth, -100 = all killed)
Common to all, as to conditions: 10 µM unless noted

In test [1] the test system is HCT-15 colon.
Test [2] relates to HT29 colon.
For test [3], the system named is SNB-75 CNS.
Test [4] concerns SNB-19 CNS.
The test system of test [5] is U251 CNS.
Test [6] deals with PC-3 prostate.
For test [7], the system named is SK-MEL-5 melanoma.
In test [8] the test system is UACC-62 melanoma.
For test [9], the system named is LOX IMVI melanoma.
The test system of test [10] is SK-MEL-28 melanoma.
Test [11] deals with SK-MEL-2 melanoma.
The subject of test [12] is EKVX NSCLC.
For test [13], the system named is SN12C renal.
In test [14] the test system is UO-31 renal.
Test [15] has as its system TK-10 renal.
The subject of test [16] is ACHN renal.
For test [17], the system named is CCRF-CEM leukemia.
The subject of test [18] is MOLT-4 leukemia.
Test [19] deals with CAKI-1 renal.
Test [20] has as its system A498 renal.

SMILES strings stand for the structures. About 83,000 compounds went through this panel and 20% of them were active in at least one assay; those are over-represented in the sample as a whole.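 Cell lines were cultured in 96-well plates, exposed to a single compound concentration, and assessed for percent growth 48 hours later.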 A number with no mark means an inactive call. The source made the active and inactive calls. Rule for the calls: active = growth percent below 10; inactive = the rest.

For the molecule `Cc1cc2nc3c4cc([N+](=O)[O-])ccc4n(CCN(C)C)c3nc2cc1C`, the growth is -15.7% (active) in test [1]; 4.93% (active) in test [2]; -6.58% (active) in [3]; 8.53% (active) in test [4]; 1.87% (active) in test [5]; -0.344% (active) in [6]. The growth was -73.4% (active) in [7]; -58.7% (active) in [8]; -48.7% (active) in test [9]; 2.33% (active) in test [10]; -56.5% (active) in test [11]; -3.49% (active) in [12]. For the same molecule, the growth is 1.16% (active) in test [13]; -41.9% (active) in test [14]; -5.99% (active) in test [15]; -13% (active) in [16]; 3.84% (active) in [17]; 1.36% (active) in test [18].

Consider `C/C(=N\Nc1cc(C)nc2ccc(Br)cc12)c1ccc([N+](=O)[O-])cc1`, for which the growth is 21.7% in test [1]; 37.3% in test [2]; 105% in [3]; 75.7% in [4]; 20% in [5]; 74.8% in [6]. Besides, the growth in test [7] was 92.3%; in test [8] it was 89.6%; in [9], -29.9% (active); in test [10], 99.2%; in test [11] it was 93.1%; in [12] it was 78.2%. Besides, the growth is 60.2% in test [13]; 64.4% in [14]; 115% in test [15]; 42.5% in test [16]; 13.5% in [17]; 53.1% in test [18].

Turning to `C#CCNC(=O)c1cccc2c1cc(C)n2-c1nc2c(c(NCc3ccccc3)n1)CCCC2`, the growth is -60.1% (active) in [1]; 0.876% (active) in test [2]; 5.33% (active) in [3]; -24.9% (active) in test [4]; -71.6% (active) in test [5]; -18.2% (active) in test [6]. Moreover, the growth was -94.3% (active) in [7]; -60.6% (active) in test [8]; -86.6% (active) in test [9]; -6.03% (active) in test [10]; -38% (active) in test [11]; -30.4% (active) in test [12]. Further, the growth in [13] is -41.3% (active); in test [14], -63.8% (active); in test [15] it was -15% (active); in test [16], 3.27% (active); in test [19] it was 3.06% (active); in test [17], 5.3% (active). For the same molecule, the growth in test [18] was -8.18% (active).

For the molecule `CCN(c1ccccc1)S(=O)(=O)c1cc([N+](=O)[O-])ccc1Cl`, the growth in test [1] is 75.7%; in test [2], 63%; in test [3], 66.2%; in [4] it was 85%; in test [5] it was 59.2%; in [6] it was 76.8%. Further, the growth in [7] is 45.3%; in test [8] it was 57.5%; in [9], 52.4%; in test [10], 88.8%; in [11], 46.2%; in [12] it was 88.3%. For the same molecule, the growth in [13] was 60.7%; in test [14], 53.9%; in [15], 107%; in test [16], 79.9%; in test [20], 71.9%; in test [17], 52%.

Consider `c1ccc2cc(Cn3c(-c4cccc5ccccc45)[n+](Cc4ccc5ccccc5c4)c4c5ccccc5c5ccccc5c43)ccc2c1`, for which the growth in [1] is -60.4% (active); in test [2], -49.5% (active); in [3], -66.3% (active); in [4], -82.7% (active); in test [5], -91.1% (active); in test [6], -46.7% (active). Also, the growth in test [7] was -98.1% (active); in [8] it was -74.5% (active); in test [9], -84.3% (active); in test [10], -61.5% (active); in test [11], -72.5% (active); in test [12], -77.2% (active). The growth in [13] is -82% (active); in test [14] it was -89.2% (active); in test [15] it was -79.8% (active); in test [16] it was -92.6% (active); in test [17], -17.4% (active); in [18] it was -55.3% (active).

In the case of `COc1cccc(-c2cc(C(=O)Nc3ccc(/C=C/c4ccc(OC5CCN(C)CC5)cc4)cc3)ccc2OC)c1`, the growth is -61.8% (active) in test [1]; -60.1% (active) in test [2]; -50.3% (active) in [3]; -11.1% (active) in test [4]; -92.6% (active) in test [5]; 8.53% (active) in [6]. In addition, the growth was 96% in [7]; 69.6% in [8]; -86.9% (active) in test [9]; 41.7% in [10]; 98.5% in test [11]; 27.2% in test [12]. Also, the growth was -78.3% (active) in test [13]; 37.7% in test [14]; 1.81% (active) in test [15]; 60.1% in test [16]; 109% in test [19]; -10.8% (active) in test [17]. In test [18], the growth is -36.4% (active).

`Cc1cnc(C(=O)Nc2nc3ccc(S(=O)(=O)Nc4ccc(C(C)(C)C)cc4)cc3[nH]2)cn1`: the growth in [1] is 18%; in test [2], 12.8%; in test [3] it was 5.59% (active); in test [4] it was 31.6%; in test [5], 18.9%; in [6], 20.8%. Also, the growth in [7] was 10.9%; in [8], 40.2%; in [9], 42.3%; in [10], 35.8%; in [11] it was 51.1%; in test [12], 51%. In addition, the growth in [13] is 43.7%; in [14], 40.4%; in [15], 43.4%; in test [16], 49.6%; in test [19], 27.3%; in test [17] it was 10.8%. The growth in test [18] was 21.5%.

Regarding `Cc1ccc(-n2c3c(c(-c4ccccc4)c2-c2ccccc2)C2=NCCN2C=N3)cc1`, the growth in [1] was 81.3%; in test [2], 88%; in [3], 70.5%; in test [4] it was 88.5%; in test [5], 92%; in test [6] it was 76.8%. Besides, the growth in test [7] was 68.1%; in [8], 75.1%; in test [9], 93.6%; in test [10], 110%; in test [11], 99.3%; in test [12], 80.8%. Also, the growth in test [13] is 85%; in test [14], 68.9%; in [15], 144%; in test [16], 96.4%; in test [17], 98.5%; in test [18] it was 92.9%.
